Source: PubChem BioAssay (Tox21)
Inconclusive results are not listed. Where a call stands in place of a potency, no number is given. Some structures have more than one record in an assay (separate samples or runs), and their calls can disagree. Calls of active or inactive are those of the source. The call rests on the fitted dose curve; in most records, active means well fitted cell-killing curve with a large enough effect in the repeat runs; inconclusive means weak or mixed curves, or effect the other way; inactive means no such curve, though single readings can be large or run the other way.
Potency means the concentration at half of the fitted maximal effect.

Experiment: qHTS assay to identify small molecule agonists of the vitamin D receptor (VDR) signaling pathway - cell viability counter screen (AID 743224); further: nearly all actives have a fitted effect of over 50% in size
Details: VDR-bla HEK293T viability, CellTiter-Glo luminescence, 16 h; series mostly up to 62.6 µM; activity change, negative = cytotoxicity: at the top concentration
Source text: U.S. Tox21 Program National Center for Advancing Translational Sciences [NCATS] NIH Chemical Genomics Center [NCGC] U.S. Environmental Protection Agency [EPA] National Institutes of Environmental Health Sciences [NIEHS] National Toxicology Program [NTP] U.S. Food and Drug Administration [FDA] Tox21 Assay Overview: The vitamin D receptor (VDR), a member of nuclear hormone receptor superfamily, plays a critical role in calcium homeostasis and bone metabolism. It is also involved in cell differentiation and growth, and thrombogenicity. […] The cytotoxicity of the Tox21 compound library against the VDR-bla cell line was tested in parallel by measuring the cell viability using CellTiter-Glo assay (Promega, Madison, WI) in the same wells.
Tox21 Assay Protocol Summary: VDR-bla cells were dispensed at 2,000 cells/6 uL/well into black wall/clear-bottom 1536-well plates using a Multidrop Combi (Thermo Fisher Scientific, Waltham, MA) dispenser. After the assay plates were incubated at a 37C and 5% CO2 for 4 h, 23 nL of compounds dissolved in DMSO, positive controls or DMSO only was transferred to the assay plate by a Pintool station (Kalypsys, San Diego, CA). The plates were incubated at 37C and 5% CO2 for 16 h. After 1 uL of LiveBLAzerTM B/G FRET substrate was added using a Bioraptr Flying Reagent Dispenser (FRD) workstation (Beckman Coulter, Indianapolis, IN, USA), the plates were incubated at room temperature for 2 h, and fluorescence intensity was measured by an Envision plate reader (PerkinElmer, Shelton, CT). For cell viability readout that measures cytotoxicity, 3 ul/well of CellTiter-Glo reagent was added into the assay plates using a FRD. After 30 min incubation at room temperature, the luminescence intensity in the plates was measured using a ViewLux (PerkinElmer) plate reader.
In the case of `COC(=O)C(C)Oc1ccc(Oc2ncc(C(F)(F)F)cc2Cl)cc1` (stereo not given), the Potency is reported as “inactive”.
In the case of `CNC[C@H](O)c1ccc(O)c(O)c1`, the Potency is reported as “inactive”.
In the case of `CC1(C)O[C@@H]2C[C@H]3[C@@H]4C[C@H](F)C5=CC(=O)C=C[C@]5(C)[C@@]4(F)[C@@H](O)C[C@]3(C)[C@]2(C(=O)CO)O1`, the Potency is reported as “inactive”.
In the case of `Cc1ccc(/C(=C\CN2CCCC2)c2ccccn2)cc1`, the Potency is reported as “inactive”.
In the case of `ClC/C=C/CCl`, the Potency is reported as “inactive”.
With `COc1ccc2nc(N)sc2c1` the Potency was “inactive”.
With `O=C(O)c1cc(=O)[nH]c(=O)[nH]1` the “activity change, negative = cytotoxicity” value was -7.34% (inactive).
In the case of `CC(C)=CCO`, the Potency is reported as “inactive”.
For `CC(=O)[C@H]1CC[C@H]2[C@@H]3CC=C4C[C@@H](O)CC[C@]4(C)[C@H]3CC[C@]12C`, the Potency was “inactive”.
With `C=C1C[C@H]2[C@@H]3C=C(C)C4=CC(=O)CC[C@]4(C)[C@H]3CC[C@]2(C)[C@@]1(OC(C)=O)C(C)=O` the Potency was “inactive”.
With `CCC(=O)O[C@H]1[C@H](O[C@@H]2[C@@H](C)[C@H](O[C@H]3C[C@@](C)(OC)[C@@H](O)[C@H](C)O3)[C@@H](C)C(=O)O[C@H](CC)[C@@](C)(O)[C@H](O)[C@@H](C)C(=O)[C@H](C)C[C@@]2(C)O)O[C@H](C)C[C@@H]1N(C)C` the Potency was 36.4 µM (active) and inactive.
For `Oc1c(Cl)ccc(Cl)c1Cl`, the Potency was “inactive”.
For `CC(=O)Oc1c(C)c(C)c2c(c1C)CC[C@@](C)(CCC[C@H](C)CCC[C@H](C)CCCC(C)C)O2`, the Potency was 49 µM (active) and inactive.
With `C[C@]12C=CC(=O)C=C1CC[C@H]1[C@@H]3C[C@@H](O)[C@](O)(C(=O)CO)[C@@]3(C)C[C@H](O)[C@@]12F` the Potency was “inactive”.
With `Clc1ccc(Sc2cc(Cl)c(Cl)cc2Cl)cc1` the Potency was “inactive”.
With `CC1(C)C(C=C(Cl)Cl)C1C(=O)OCc1cccc(Oc2ccccc2)c1` (stereo not given) the Potency was “inactive”.
In the case of `NCCOCCO`, the Potency is reported as “inactive”.
With `Nc1ccc2c(c1)C(=O)c1ccccc1C2=O` the Potency was “inactive”.
With `COC(=O)CC(=O)OC` the Potency was “inactive”.
In the case of `Nc1ccc(O)c(N)c1`, the Potency is reported as “inactive”.
With `O=S1(=O)CCCO1` the Potency was “inactive”.
For `CCCCCCCCCCCCCO`, the Potency was “inactive”.
For `CCCCCCCC/C=C\CCCCCCCC(=O)O`, the Potency was “inactive”.
For `CC(=O)Nc1ccc2c(c1)Cc1cc(NC(C)=O)ccc1-2`, the Potency was “inactive”.
With `C=CC(C)(O)CCC=C(C)C` (stereo not given) the Potency was “inactive”.
For `C=CCNCC=C`, the Potency was “inactive”.
With `C[C@]12CC[C@@H]3c4ccc(O)cc4CC[C@H]3[C@@H]1CC[C@@H]2O` the Potency was “inactive”.
For `C1COCCN1`, the Potency was “inactive”.
With `Cc1ccc(C(C)(C)C)c(O)c1` the “activity change, negative = cytotoxicity” value was -3.35% (inactive).
For `COc1ccc(-c2coc3cc(O)cc(O)c3c2=O)cc1`, the “activity change, negative = cytotoxicity” value was -1.16% [at 81.1 µM] (inactive).
In the case of `CN(C)C`, the Potency is reported as “inactive”.
With `CC/C(=C(/CC)c1ccc(O)cc1)c1ccc(O)cc1` the Potency was 24.3 µM (active).
With `C=CC(=O)OCCCC` the Potency was “inactive”.
In the case of `Nc1cc(Cl)c(N)c(Cl)c1`, the Potency is reported as “inactive”.
In the case of `Cc1ccc(C(C)(C)C)cc1`, the Potency is reported as “inactive”.
In the case of `O=C(O)c1ccc(O)cc1`, the Potency is reported as “inactive”.
With `c1ccc2c(c1)ccc1cc3c(ccc4ccccc43)cc12` the Potency was “inactive”.
With `CC1(C)OC(=O)NC1=O` the Potency was “inactive”.
In the case of `c1ccc2c(c1)[nH]c1ccccc12`, the Potency is reported as “inactive”.
For `Cc1ccc2c(c1)C(=O)OC2=O`, the Potency was “inactive”.
